# PubChem BioAssay AID1645857 (Buhrlage Lab, Dana-Farber Cancer Institute and Novartis …, 2021)
# Hit rate of the full screen: of about 47,000 compounds, about 1,400 (3%) were called active. What follows is part of a selection rich in actives, with near analogues and random picks from the rest. A number with no mark means an inactive call. Rule as the data show it: active = inhibition above about 30%; inactive = the rest.
# Biological target: Ubiquitin carboxyl-terminal hydrolase 28 (Homo sapiens) (UniProt Q96RU2)
# Assay: blocks human USP28 ubiquitin-rhodamine cleavage (AID 1645857)
# Settings: purified USP28, Ub-rhodamine cleavage fluorescence, 30 min; at 25 µM; active compounds read high
# Chain of Ubiquitin carboxyl-terminal hydrolase 28 (Homo sapiens) (Q96RU2 whole entry, looked up): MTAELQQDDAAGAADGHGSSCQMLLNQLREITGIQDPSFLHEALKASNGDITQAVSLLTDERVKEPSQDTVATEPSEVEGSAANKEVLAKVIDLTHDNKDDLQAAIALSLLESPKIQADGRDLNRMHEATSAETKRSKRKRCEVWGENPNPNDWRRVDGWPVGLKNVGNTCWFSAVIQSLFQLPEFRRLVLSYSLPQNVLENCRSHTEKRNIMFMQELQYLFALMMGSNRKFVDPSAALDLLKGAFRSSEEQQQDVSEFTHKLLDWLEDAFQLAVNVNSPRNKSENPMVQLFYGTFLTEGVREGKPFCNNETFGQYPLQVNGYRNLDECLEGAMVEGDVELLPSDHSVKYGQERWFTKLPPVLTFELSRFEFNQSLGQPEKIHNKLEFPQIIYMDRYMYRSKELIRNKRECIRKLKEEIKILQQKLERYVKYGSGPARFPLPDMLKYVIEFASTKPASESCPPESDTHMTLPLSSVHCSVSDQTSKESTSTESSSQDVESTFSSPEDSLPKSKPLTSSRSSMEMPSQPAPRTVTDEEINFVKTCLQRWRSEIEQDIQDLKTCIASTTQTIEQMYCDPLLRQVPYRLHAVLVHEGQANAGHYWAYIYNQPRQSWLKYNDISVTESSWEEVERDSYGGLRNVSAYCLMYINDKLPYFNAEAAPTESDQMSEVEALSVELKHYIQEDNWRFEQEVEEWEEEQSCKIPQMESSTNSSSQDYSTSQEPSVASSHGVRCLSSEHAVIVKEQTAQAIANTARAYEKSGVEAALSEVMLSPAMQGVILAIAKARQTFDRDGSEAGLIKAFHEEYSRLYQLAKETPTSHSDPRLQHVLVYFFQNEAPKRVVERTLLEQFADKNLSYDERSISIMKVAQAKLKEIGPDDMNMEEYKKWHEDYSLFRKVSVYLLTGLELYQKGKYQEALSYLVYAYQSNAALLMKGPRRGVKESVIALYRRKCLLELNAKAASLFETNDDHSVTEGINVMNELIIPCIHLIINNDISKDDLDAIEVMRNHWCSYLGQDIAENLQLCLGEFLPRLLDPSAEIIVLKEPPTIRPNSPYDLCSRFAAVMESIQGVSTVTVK
row,SMILES,inhibition
1,CCOC(=O)c1cc2c(ccn2C)n1CC(=O)Nc1ccc2c(c1)OCCO2,-34.6%
2,COc1ccccc1CNC(=O)c1nc(N2CCSCC2)c2cn(C)nc2n1,32.8% (active)
3,CSc1ncccc1C(=O)OCc1ccc(Br)cc1,76.8% (active)
4,O=c1c2c(ncn2C2CCCC2)n(Cc2ccccc2)c(=O)n1Cc1ccccc1,6.37%
5,Cc1ccc(CC(=O)Nc2nnc(C3CC(=O)N(c4ccc(C)c(C)c4)C3)s2)cc1 (centres undefined),13.1%
6,NS(=O)(=O)c1ccc(CNc2nc(CN3CCCCC3)nc3sc4c(c23)CCC4)cc1,-16.9%
7,O=C1CO[C@H]2CN(Cc3ncc[nH]3)C[C@H]2N1c1ccccc1,19.7%
8,CCOc1ccc(NC(=S)Nc2ccc(Cc3ccncc3)cc2)cc1,36.8% (active)
9,O=C(c1ccc2cc[nH]c2c1)N1CCCC2(COCCN(CC3CC3)C2)C1 (centres undefined),-13.8%
10,CCC(=O)Nc1ccccc1SCC(=O)N1c2ccccc2CC1C (centres undefined),10.9%
11,O=C(Cn1cc(C(F)(F)F)ccc1=O)Nc1ccc2c(c1)OCCO2,15.1%
12,CCc1ccc(-n2c(SC(CC)C(=O)NCCOC)nc3n[nH]c(C)c3c2=N)cc1 (centres undefined),-17.1%
13,COc1ccc2c(c1)OC[C@@H](Cc1ccccc1)N(Cc1ccncc1)[C@H]2C,8.99%
14,COc1cccc(-c2cnc(C(O)c3sccc3C)[nH]2)c1 (centres undefined),-14.5%
15,Cc1ccc(-c2ncc(C(=O)Nc3ccccc3C)c(-c3ccncc3)n2)cc1,-83.7%
16,O=C(CSc1ncnc2c1oc1ccccc12)NC1CCCC1,46.9% (active)
17,CC(C)c1ccc(OCC(=O)NCc2nnnn2-c2ccc(Cl)cc2)cc1,20.1%
18,CN(C)CCCNC(=O)/C=C/c1ccc(OCc2c(F)cccc2Cl)cc1,34.5% (active)
19,CC(C)c1cc(N2CCN(CCc3ccccc3)CC2)n2c(nc3ccccc32)c1C#N,-23.5%
20,CC1CCc2c(sc3nc(CC#N)[nH]c(=O)c23)C1 (centres undefined),-258%
21,CN1CCCN(C(=O)C2CCCCC2)CC1,-7.1%
22,Cc1ccc(NS(=O)(=O)c2cc3n(c2)CCN(C)C3=O)cc1,-5.99%
23,CCc1ccc(NC(=O)N2C[C@H]3C[C@H]4[C@](C2)(CN(Cc2cccnc2)S4(=O)=O)O3)cc1,1.25%

row,SMILES,inhibition
1,CCCCn1c(=O)c(CCC(=O)OCC(=O)Nc2ccc(C)c(Cl)c2)nc2ccccc21,-33.9%
2,CC(C)NC(=O)c1csc(-c2ccc(N3CCCC3)nc2)n1,-10%
3,COc1cc(OC)cc(C(=O)Nc2ccc(S(=O)(=O)Nc3cc(C)on3)cc2)c1,12.8%
4,Cc1c(-c2nn3c(-c4ccco4)nnc3s2)cccc1[N+](=O)[O-],33.6% (active)
5,CC(C)CN1C[C@@]23CN(C(=O)NCCc4ccc(F)cc4)C[C@@H](C[C@@H]2S1(=O)=O)O3,32.3% (active)
6,C#CCOc1ccc2ccccc2c1CN1CCc2ccccc2C1,39.7% (active)
7,Cc1cc(NC(=O)COC(=O)c2cccc(C)c2O)ccc1Br,5.74%
8,Cc1ccc(CNC(=O)CCCn2c(=O)c3sccc3n(CC(=O)OCc3ccccc3)c2=O)cc1,45.6% (active)
9,CC1CCc2c(cnc3c(C(=O)NCc4cccnc4)cnn23)C1 (centres undefined),-1.11%
10,COc1ccccc1N1C(=O)c2ccccc2N2C(=O)c3ccccc3C12 (centres undefined),6.01%
11,CCc1ccc(NC(=O)CSc2nnc(-c3cnccn3)n2Cc2ccco2)cc1,-5.3%
12,CCN1C(=O)CCc2cc(NC(=O)Cc3ccc(OC)c(Cl)c3)ccc21,2.71%
13,O=C(COc1ccccc1)Nc1cnc(-c2cccc(Cl)c2)nc1,0.526%
14,CCc1nnc(C2CCN(C(=O)c3ccc(F)cc3F)CC2)s1,-5.47%
15,COc1ccc(-c2cnc(SCCNC(=O)c3cccc(F)c3)[nH]2)cc1,12.3%
16,COc1ccc(N(Cc2cc(=O)[nH]c3ccccc23)C(=O)c2ccc(Cl)cc2)cc1,9.24%
17,COc1ccc(NC(=O)c2sc(N3CCOCC3)nc2-c2ccccc2)c(OC)c1,15.1%
18,Cc1nc2ccccc2c(=O)n1CC(=O)N1CCCc2ccccc21,6.83%
19,COC(=O)c1ccc(C(=O)NCC2(O)CCc3ccccc32)cc1 (centres undefined),6.5%
20,CCCN(CCC)CCNS(=O)(=O)c1ccc2c(c1)NC(=O)CCS2,-7.06%
21,CCOC(=O)c1ccc(NC(=O)CSc2nnc(CNC(=O)c3ccc(OC)cc3)n2C)cc1,-5.59%
22,O=c1[nH]oc(O)c1-c1ncc(C(F)(F)F)cc1Cl,8.59%
23,COc1ccc(C(=O)N2CCCN(c3ncccc3-c3nc(C)no3)CC2)cc1,5.18%

row,SMILES,inhibition
1,COc1cc(NC(=O)c2noc3c2CCc2sccc2-3)cc(OC)c1,43.6% (active)
2,COc1ccc(N(CC(=O)N2CCc3ccccc32)S(=O)(=O)c2ccccc2)cc1,-2%
3,Oc1cccc2nc3c(O)cccc3nc12,61.8% (active)
4,COc1cc(N2CC[C@@H]3[C@@H](CO[C@H]3CNC(=O)C3CC3)C2)ncn1,5.25%
5,O=c1c2[nH]c3ccc(Cl)cc3c2ncn1Cc1cccnc1,-8.15%
6,CC(=O)C(CC(=O)N1CCCC1)C(=O)Nc1ccc(Cl)cc1 (centres undefined),8.14%
7,O=C(Cn1cccc(-c2nc(-c3ccccc3)no2)c1=O)Nc1ccccc1F,6.71%
8,Cc1ccc(C(=O)Nc2cccc3c2CCCC3)cc1C,1.01%
9,O=C(c1cccnc1)N1CCN(c2cc(-c3ccccc3)[nH]n2)CC1,4.54%
10,Cc1ccc(C)c(CSC2=NCCN2C(=O)c2ccco2)c1,70.4% (active)
11,O=C(CCc1nnc2n(Cc3ccc(Cl)cc3)c(=O)c3ccccc3n12)NCCN1CCOCC1,-1.7%
12,CN(C)c1cccc(C2CN(C(=O)c3ccc4n[nH]nc4c3)CCO2)n1 (centres undefined),8.99%
13,O=C(Cc1cccc2ccccc12)Nc1nc2ccc(F)cc2s1,55.7% (active)
14,CN1CCc2onc(-c3cccc(CN)c3)c2C1=O,11.5%
15,COc1ccc(-c2[nH]c3ccccc3c2SCCNC(=O)c2ccc(S(=O)(=O)N3CCOCC3)cc2)cc1,32.8% (active)
16,Fc1cccc(Nc2nc(-c3ccncc3)nc3c2CCC3)c1,5.32%
17,O=C(/C=C/c1ccc(Cl)cc1)Nc1ccc2c(c1)OCCO2,35.4% (active)
18,NC(=O)c1c(NC(=O)/C=C/C(=O)O)sc2c1CCCCCC2,-7.88%
19,O=C(O)c1cc(-c2ccc(-c3ccccc3F)o2)nc2ccc(F)cc12,-179%
20,COc1ccc(NC(=O)CCN2C(=O)c3cccnc3Sc3ccccc32)cc1,9.9%
21,O=C(CSc1nnc(-c2ccc3c(c2)OCO3)n1-c1ccccc1)OCC(=O)c1ccccc1,14.9%
22,CC(C)(C)C(=O)OCc1noc(-c2ccccc2)n1,7.9%
23,COc1ccc(-c2nc(-c3nnn(Cc4cccc(F)c4)c3C)no2)cc1,19.7%

row,SMILES,inhibition
1,COc1ccc(C(C)=O)cc1CSc1nnc(-c2ccccc2OC)n1CCc1ccccc1,5.07%
2,COc1ccc(CCNC(=O)c2ccccc2OCc2ccc(F)cc2)cc1,10.8%
3,O=C(Cc1ccc(F)cc1)Nc1ccccc1Cc1ccccc1,11.8%
4,Cc1nn(-c2ccccc2)c(C)c1S(=O)(=O)N1CCN(c2ccccn2)CC1,-7.5%
5,CC(CCc1ccccc1)NCc1c(C(=O)O)n(Cc2ccccc2F)c2ccccc12 (centres undefined),23%
6,CCN(C(=O)CSc1nnc(-c2ccoc2C)o1)c1ccccc1,6.53%
7,COc1ccc(NC(=O)C2=C(C)Nc3ncnn3C2c2cccc(OCc3ccc(F)cc3)c2)c(OC)c1 (centres undefined),46.2% (active)
8,Cc1cc(C)c(NC(=O)CCN2C(=O)c3cccnc3Sc3ccccc32)c(C)c1,32.4% (active)
9,O=C(Cc1nnc2c(-c3nc(C4CC4)no3)cccn12)Nc1ccccc1,11%
10,C=C1CCC2[C@](C)(CCC[C@]2(C)C(=O)OC)[C@H]1CCc1ccoc1C[N+](C)(C)Cc1ccccc1 (some centres undefined),50.6% (active)
11,CSc1nc2c(c(Nc3ccc(C(C)=O)cc3)n1)CCC2,53.2% (active)
12,COc1ccc(NC(=O)CC[C@@H]2NC(=O)N([C@@H](C)c3ccccc3)C2=O)cc1,8.47%
13,COc1ccccc1CNC(=O)c1c(O)c2cccnc2n(-c2ccccc2)c1=O,-16.9%
14,Cc1ccc(N2CCCS2(=O)=O)cc1NC(=O)Cc1ccc(Cl)cc1,33.1% (active)
15,Cc1ccnc(Nc2nc(-c3ccccc3)c3cc(Cl)ccc3n2)n1,12.6%
16,Cc1ccc(Nc2nc(O)c(CC(=O)Nc3ccc(C(C)C)cc3)s2)cc1C,-1.13%
17,COc1ccc(CNC(=O)c2cccc3cccnc23)cc1,4.72%
18,CCOC(=O)c1cnn(-c2ccc(C(=O)Nc3ccc(C(C)=O)cc3)cn2)c1N,-5.3%
19,O=C(CCc1nnc2ccc(N3CCOCC3)nn12)N1CCC(Cc2ccccc2)CC1,3.03%
20,c1ccc(-c2csc3ncnc(NC4CCCc5ccccc54)c23)cc1 (centres undefined),-4.83%
